# Data taken from the supplement of paper PMC8975748.
# Counter-ions that a name gives are not always drawn.
# System: Saccharomyces cerevisiae BY4741 SeMeCo community
# Test: z-score of subpopulation abundance vs DMSO median, subpopulation auxotrophic for HLU; higher = larger share of this subpopulation than in DMSO controls
# Conditions: 10 µM; 24 h; SM minimal medium; subpopulation (auxotrophy): HLU
# Description: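 Fluorescent four-plasmid SeMeCo (self-establishing metabolically cooperating S. cerevisiae BY4741 community; plasmids pH-mRuby2, pL-mWasabi, pU-eCFP, pM-TagRFP657) was grown 24 h in minimal SM medium with each Selleck FDA-approved drug at 10 µM in 384-well plates. Cells were fixed and imaged by high-content confocal microscopy. For each auxotrophic subpopulation (and the prototroph), a z-score gives the deviation from the DMSO vehicle-control population median.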
row,Structure (SMILES),z-score of subpopulation abundance
1,CN[C@@H]1[C@H](O)[C@H](NC)[C@H]2O[C@@]3(O)C(=O)C[C@@H](C)O[C@H]3O[C@@H]2[C@H]1O [Spectinomycin 2HCl],0.02
2,COc1cc(Cc2cnc(N)nc2N)cc(OC)c1OC [Trimethoprim],0.25
3,COc1ccc(Cc2cnc(N)nc2N)cc1OC [Diaveridine],0.14
4,CCC(C)n1ncn(-c2ccc(N3CCN(c4ccc(OCC5COC(Cn6cncn6)(c6ccc(Cl)cc6Cl)O5)cc4)CC3)cc2)c1=O (stereo not given) [Itraconazole],7.28
5,C[C@@H](NCCCc1cccc(C(F)(F)F)c1)c1cccc2ccccc12 [Cinacalcet HCl],-0.17
6,CCCCOc1cc(C(=O)OCCN(CC)CC)ccc1N [Oxybuprocaine HCl],-0.16
7,Nc1nc2c(ncn2COCCO)c(=O)[nH]1 [Aciclovir],-0.88
8,CCCN1C[C@H](C)[C@@H](O)[C@](C)(O)[C@@H](CC)OC(=O)[C@H](C)[C@@H](O[C@H]2C[C@@](C)(OC)[C@@H](O)[C@H](C)O2)[C@H](C)[C@@H](O[C@@H]2O[C@H](C)C[C@H](N(C)C)[C@H]2O)[C@](C)(O)C[C@H]1C [Gamithromycin],0.75
9,NC(=N\CCCCCC/N=C(N)/N=C(\N)Nc1ccc(Cl)cc1)/N=C(\N)Nc1ccc(Cl)cc1 [Chlorhexidine diacetate],1.21
10,Nc1c2c(nc3ccccc13)CCCC2 [Tacrine hydrochloride hydrate],0.33
11,CN(C)CCC=C1c2ccccc2CCc2ccccc21 [Amitriptyline HCl],-1.03
12,COc1ccc(CN2CCN(C(c3ccc(F)cc3)c3ccc(F)cc3)CC2)c(OC)c1OC [Lomerizine 2HCl],0.88
13,CCNC(=O)[C@@H]1CCCN1C(=O)[C@H](CCCNC(=N)N)NC(=O)[C@H](CC(C)C)NC(=O)[C@@H](CC(C)C)NC(=O)[C@H](Cc1ccc(O)cc1)NC(=O)[C@H](CO)NC(=O)[C@H](Cc1c[nH]c2ccccc12)NC(=O)[C@H](Cc1c[nH]cn1)NC(=O)[C@@H]1CCC(=O)N1 [Leuprolide Acetate],0.54
14,N#Cc1ccc2[nH]cc(CCCCN3CCN(c4ccc5oc(C(N)=O)cc5c4)CC3)c2c1 [Vilazodone],0.77
15,Cc1cc(C)nc(NS(=O)(=O)c2ccc(N)cc2)n1 [Sulfamethazine],0.31
16,COCC1=C(C(=O)OC(C)OC(=O)OC(C)C)N2C(=O)[C@@H](NC(=O)/C(=N\OC)c3csc(N)n3)[C@H]2SC1 (stereo not given in full) [Cefpodoxime proxetil],0.57
17,CCC[C@@H]1C[C@@H](C(=O)N[C@@H]([C@H]2O[C@H](SC)[C@H](O)[C@@H](O)[C@H]2O)[C@@H](C)O)N(C)C1 [Lincomycin HCl],-0.34
18,CCCN[C@H]1CCc2nc(N)sc2C1 [Pramipexole],0.75
19,C#CCN(C)Cc1ccccc1 [Pargyline hydrochloride],0.43
20,CCN(CC)C(=O)[C@@]1(c2ccccc2)C[C@H]1CN [Levomilnacipran Hydrochloride],-0.95

row,Structure (SMILES),z-score of subpopulation abundance
1,CC(Cc1ccc(O)c(O)c1)C(C)Cc1ccc(O)c(O)c1 (stereo not given) [Nordihydroguaiaretic acid (NDGA)],0.33
2,CN1[C@@H]2CC[C@H]1C[C@@H](OC(c1ccccc1)c1ccccc1)C2 [Benztropine mesylate],-0.48
3,CC[N+](CC)(CC)CCOc1cccc(OCC[N+](CC)(CC)CC)c1OCC[N+](CC)(CC)CC [Gallamine Triethiodide],0.07
4,CN(CCN1CCC(OC(=O)Nc2ccccc2-c2ccccc2)CC1)C(=O)c1ccc(CN2CCC(C(N)=O)CC2)cc1 [Revefenacin],-0.13
5,CN(C)CCC=C1c2ccccc2C(C)(C)c2ccccc21 [Melitracen hydrochloride],-1.72
6,CC(C)c1c(C(=O)Nc2ccccc2)c(-c2ccccc2)c(-c2ccc(F)cc2)n1CC[C@@H](O)C[C@@H](O)CC(=O)O [Atorvastatin],1.73
7,CCC(C)(C)C(=O)O[C@H]1C[C@@H](C)C=C2C=C[C@H](C)[C@H](CC[C@@H]3C[C@@H](O)CC(=O)O3)[C@H]21 [Simvastatin],3.09
8,Cc1c(-c2ccccc2)oc2c(C(=O)OCCN3CCCCC3)cccc2c1=O [Flavoxate HCl],1.32
9,C[C@@H](O)[C@H]1C(=O)N2C(C(=O)O)=C([C@H]3CCCO3)S[C@H]12 [Faropenem Sodium],0.66
10,O=C(Cn1ccnc1[N+](=O)[O-])NCc1ccccc1 [Benznidazole],-0.74
11,Clc1ccc(COC(Cn2ccnc2)c2ccc(Cl)cc2Cl)c(Cl)c1 (stereo not given) [Miconazole Nitrate],11.6
12,CCOc1ccc(NC(C)=O)cc1 [Phenacetin],0.79
13,Fc1ccc(C(c2ccc(F)cc2)N2CCN(C/C=C/c3ccccc3)CC2)cc1 [Flunarizine 2HCl],0.59
14,CC[C@@H]([C@H](C)O)n1ncn(-c2ccc(N3CCN(c4ccc(OC[C@@H]5CO[C@@](Cn6cncn6)(c6ccc(F)cc6F)C5)cc4)CC3)cc2)c1=O [Posaconazole],14.4
15,Cc1nnc(NS(=O)(=O)c2ccc(N)cc2)s1 [Sulfamethizole],-1.06
16,C[C@@H](O)[C@H]1C(=O)N2C(C(=O)O)=C(SCCNC=N)C[C@H]12 [Imipenem],-0.62
17,CC(C)Cc1ccc(C(C)C(=O)O)cc1 (stereo not given) [Ibuprofen],-0.51
18,Cc1c[nH]c(=O)[nH]c1=O [Thymine],0.71
19,COC(=O)C1=C(C)NC(C)=C(C(=O)OC)C1c1ccccc1[N+](=O)[O-] [Nifedipine],1.29
20,COc1nc2ccc(Br)cc2cc1[C@@H](c1ccccc1)[C@@](O)(CCN(C)C)c1cccc2ccccc12 [Bedaquiline fumarate],0.68
